# Measurements taken from PubChem BioAssay (NCATS).
# Results filed as inconclusive are left out. Where a call stands in place of a potency, no number is given. Active and inactive are the calls of the source. The call rests on the fitted dose curve; in most records, active means well fitted cell-killing curve with a large enough effect; inconclusive means small, poorly fitted or top-dose-only effect, or effect the other way; inactive means no such curve, though single readings can be large or run the other way.
# Assay: qHTS of pediatric cancer cell lines to identify multiple opportunities for drug repurposing: Confirmatory screen for RD cells (AID 1347124);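 further: cells exposed to compound for 48 h before viability readout; nearly all actives have a fitted effect of over 65% in size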
# Settings: RD rhabdomyosarcoma cell viability; series mostly up to 45.9 µM
# Outline: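 Cells (500-1,000/well) rested 5 h, then received compounds for 48 h; metabolically active cells were measured by CellTiter-Glo luminescence. Final concentrations spanned up to 46 µM (MIPE, 11-point) or 0.59 nM-46 µM (NPC, 8-point) in primary screens, 11-point in follow-ups.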
# Potency means the concentration at half of the fitted maximal effect.
row,Compound,Potency
1,COc1cc([C@@H]2c3cc4c(cc3[C@@H](O[C@@H]3O[C@@H]5CO[C@@H](C)O[C@@H]5[C@H](O)[C@@H]3O)[C@H]3COC(=O)[C@H]23)OCO4)cc(OC)c1O,inactive
2,CC(C)(C)c1[nH]cnc1C=c1[nH]c(=O)c(=Cc2ccccc2)[nH]c1=O,18 nM (active)
3,O=C1Nc2ccc(I)cc2C1=Cc1cc(Br)c(O)c(Br)c1,inactive
4,Cc1ccc2c(c1)C(=O)[C@]1(O)CCN(c3ccccc3)C1=N2,inactive
5,CCC[C@H](Nc1nc(-c2ccc(NC(=O)NCC)c(OC)c2)ncc1C)c1cccnc1,147 nM (active)
6,Cc1cnc(-c2cc(N3CCN(C(=O)CCS(C)(=O)=O)CC3)ncc2Cl)c(C)c1,inactive
7,CCC(c1ccc(O)cc1)C(CC)c1ccc(O)cc1 (configuration not stated),10400 nM (active)
8,CCN(CCO)CCCOc1ccc2c(Nc3cc(CC(=O)Nc4cccc(F)c4)[nH]n3)ncnc2c1,inactive
9,CC1(C)OC2CC3C4CC(F)C5=CC(=O)C=CC5(C)C4C(O)CC3(C)[C@]2(C(=O)CO)O1 (some centres not stated),inactive
10,CCC(=O)N1CCN(c2ccc(-n3c(=O)ccc4cnc5ccc(-c6cnc7ccccc7c6)cc5c43)cc2C(F)(F)F)CC1,inactive
11,CC[C@]1(O)C[C@H]2CN(CCC3=c4ccccc4=N[C]3[C@@](C(=O)OC)(c3cc4c(cc3OC)N(C)[C@H]3[C@@](O)(C(N)=O)[C@H](O)[C@]5(CC)C=CCN6CC[C@]43[C@@H]65)C2)C1,369 nM (active)
12,FC(F)(F)c1ccc(C=Cc2nc(COc3ccc(CCCCn4ccnn4)cc3)co2)cc1,1850 nM (active)
